{
  "source": "PubChem BioAssay",
  "experiment": "EMT-state selective cytotoxicity in co-culture – imaging, PC-3E GFP, TEM4-18 mCherry, primary screen (AID 1345086);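 also: cells exposed to compound for 72 h before imaging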;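 as to red/green cell ratio (normalised): normalised mesenchymal count divided by normalised epithelial count so high means epithelial killing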",
  "conditions": "PC-3E GFP / TEM4-18 mCherry co-culture, imaging cell counts, at 1 µM; for red/green cell ratio (normalised): actives lie on both sides, counts scaled to control wells, 1 = unselective",
  "key": {"[1]": {"conditions": "measured here: epithelial PC-3E GFP cell survival"}, "[2]": {"conditions": "measured here: mesenchymal TEM4-18 mCherry cell survival"}},
  "note": "The source made the active and inactive calls.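 The calls were made as follows: active = compounds killing one labelled cell type while sparing the other, by normalised counts and ratio limits, not self-fluorescent; inactive = the rest.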",
  "data": [
    {"smiles": "C[C@H](CCC(=O)NCC(=O)O)[C@H]1CCC2C3C(C[C@H](O)[C@@]21C)[C@@]1(C)CC[C@@H](O)CC1C[C@H]3O", "note": "(stereo not given in full)", "values": [
      {"measurement": "red/green cell ratio (normalised)", "result": "1.13 (inactive)"},
      {"measurement": "normalised cell number", "setting": "[1]", "result": 0.89},
      {"measurement": "normalised cell number", "setting": "[2]", "result": 1.01}
    ]},
    {"smiles": "CC(C)(C)OC(=O)NCCCC(NC(=O)C(Cc1ccccc1)NC(=O)OC(C)(C)C)C(=O)O", "note": "(stereo not given)", "values": [
      {"measurement": "red/green cell ratio (normalised)", "result": "0.88 (inactive)"},
      {"measurement": "normalised cell number", "setting": "[1]", "result": 1.24},
      {"measurement": "normalised cell number", "setting": "[2]", "result": 1.1}
    ]},
    {"smiles": "CC(C)CCCC(C)C1CCC2C3CC[C@H]4C[C@@H](O)CC[C@]4(C)C3CC[C@]12C", "note": "(stereo not given in full)", "values": [
      {"measurement": "red/green cell ratio (normalised)", "result": "1.05 (inactive)"},
      {"measurement": "normalised cell number", "setting": "[1]", "result": 1.04},
      {"measurement": "normalised cell number", "setting": "[2]", "result": 1.1}
    ]},
    {"smiles": "NC(CSSCC(N)C(=O)O)C(=O)O", "note": "(stereo not given)", "values": [
      {"measurement": "red/green cell ratio (normalised)", "result": "0.92 (inactive)"},
      {"measurement": "normalised cell number", "setting": "[1]", "result": 1.24},
      {"measurement": "normalised cell number", "setting": "[2]", "result": 1.15}
    ]},
    {"smiles": "C[C@@H]1CC[C@H]2[C@@H](C)C(O)O[C@@H]3O[C@]4(C)CC[C@@H]1[C@]32OO4", "note": "(stereo not given in full)", "values": [
      {"measurement": "red/green cell ratio (normalised)", "result": "0.74 (inactive)"},
      {"measurement": "normalised cell number", "setting": "[1]", "result": 1.16},
      {"measurement": "normalised cell number", "setting": "[2]", "result": 0.85}
    ]},
    {"smiles": "OC[C@H]1O[C@H](Oc2cc(O)cc(/C=C/c3ccc(O)cc3)c2)[C@H](O)[C@@H](O)[C@@H]1O", "values": [
      {"measurement": "red/green cell ratio (normalised)", "result": "0.79 (inactive)"},
      {"measurement": "normalised cell number", "setting": "[1]", "result": 1.3},
      {"measurement": "normalised cell number", "setting": "[2]", "result": 1.03}
    ]},
    {"smiles": "CC(C)[C@@H]1CC[C@]2(CO2)[C@@H]2C(=O)OCC(C(=O)O)=C[C@H]21", "values": [
      {"measurement": "red/green cell ratio (normalised)", "result": "1.02 (inactive)"},
      {"measurement": "normalised cell number", "setting": "[1]", "result": 1.02},
      {"measurement": "normalised cell number", "setting": "[2]", "result": 1.05}
    ]},
    {"smiles": "CCCCCCCCC[C@H]1O[C@]2(O)CC[C@H](O)[C@]2(O)[C@@H]1O", "values": [
      {"measurement": "red/green cell ratio (normalised)", "result": "0.97 (inactive)"},
      {"measurement": "normalised cell number", "setting": "[1]", "result": 0.93},
      {"measurement": "normalised cell number", "setting": "[2]", "result": 0.91}
    ]},
    {"smiles": "COc1ccc(-c2cc(=O)c3c(O)cc(OC)cc3o2)cc1", "values": [
      {"measurement": "red/green cell ratio (normalised)", "result": "1.15 (inactive)"},
      {"measurement": "normalised cell number", "setting": "[1]", "result": 1.08},
      {"measurement": "normalised cell number", "setting": "[2]", "result": 1.24}
    ]},
    {"smiles": "CC[C@H](C)/C=C/C1=CC2=C(Cl)C(=O)[C@@]3(C)OC(=O)C(C(=O)[C@@H](C)[C@@H](C)O)=C3C2=CO1", "values": [
      {"measurement": "red/green cell ratio (normalised)", "result": "0.99 (inactive)"},
      {"measurement": "normalised cell number", "setting": "[1]", "result": 0.92},
      {"measurement": "normalised cell number", "setting": "[2]", "result": 0.91}
    ]},
    {"smiles": "COc1ccc2oc(-c3ccccc3OC)cc(=O)c2c1", "values": [
      {"measurement": "red/green cell ratio (normalised)", "result": "0.85 (inactive)"},
      {"measurement": "normalised cell number", "setting": "[1]", "result": 1.16},
      {"measurement": "normalised cell number", "setting": "[2]", "result": 0.98}
    ]},
    {"smiles": "C[C@@H]1C[C@H](O)/C=C/[C@H](O)[C@@H](O)CC(=O)O1", "values": [
      {"measurement": "red/green cell ratio (normalised)", "result": "0.87 (inactive)"},
      {"measurement": "normalised cell number", "setting": "[1]", "result": 1.16},
      {"measurement": "normalised cell number", "setting": "[2]", "result": 1.02}
    ]},
    {"smiles": "COc1ccc2oc(-c3ccccc3)c(OC)c(=O)c2c1", "values": [
      {"measurement": "red/green cell ratio (normalised)", "result": "0.79 (inactive)"},
      {"measurement": "normalised cell number", "setting": "[1]", "result": 1.37},
      {"measurement": "normalised cell number", "setting": "[2]", "result": 1.08}
    ]},
    {"smiles": "NCC1O[C@@H](OC2C(N)C[C@@H](N)C(OC3OC(CO)[C@@H](O)C(N)[C@H]3O)[C@H]2O)C(O)CC1O", "note": "(stereo not given in full)", "values": [
      {"measurement": "red/green cell ratio (normalised)", "result": "1.05 (inactive)"},
      {"measurement": "normalised cell number", "setting": "[1]", "result": 1.04},
      {"measurement": "normalised cell number", "setting": "[2]", "result": 1.09}
    ]},
    {"smiles": "Cc1cn(CC(=O)O)c(=O)[nH]c1=O", "values": [
      {"measurement": "red/green cell ratio (normalised)", "result": "0.86 (inactive)"},
      {"measurement": "normalised cell number", "setting": "[1]", "result": 1.15},
      {"measurement": "normalised cell number", "setting": "[2]", "result": 0.99}
    ]},
    {"smiles": "CCN1CCN(c2c(F)cc3c(=O)c(C(=O)O)cn4c3c2OC[C@@H]4C)CC1", "values": [
      {"measurement": "red/green cell ratio (normalised)", "result": "0.75 (inactive)"},
      {"measurement": "normalised cell number", "setting": "[1]", "result": 1.34},
      {"measurement": "normalised cell number", "setting": "[2]", "result": 1}
    ]},
    {"smiles": "CN(C)c1cccc2c(S(N)(=O)=O)cccc12", "values": [
      {"measurement": "red/green cell ratio (normalised)", "result": "1.01 (inactive)"},
      {"measurement": "normalised cell number", "setting": "[1]", "result": 1.15},
      {"measurement": "normalised cell number", "setting": "[2]", "result": 1.16}
    ]},
    {"smiles": "CC1CC(O)C2C=CC(CC(=O)O1)O2", "note": "(stereo not given)", "values": [
      {"measurement": "red/green cell ratio (normalised)", "result": "0.76 (inactive)"},
      {"measurement": "normalised cell number", "setting": "[1]", "result": 0.7},
      {"measurement": "normalised cell number", "setting": "[2]", "result": 0.53}
    ]},
    {"smiles": "O=c1c(O)cccc2cc(O)c(O)c(O)c12", "values": [
      {"measurement": "red/green cell ratio (normalised)", "result": "0.92 (inactive)"},
      {"measurement": "normalised cell number", "setting": "[1]", "result": 1.11},
      {"measurement": "normalised cell number", "setting": "[2]", "result": 1.02}
    ]},
    {"smiles": "C[C@@H]1CCC2[C@](C)(CO)[C@@H](O)CC[C@]2(C)[C@@]12CC[C@@](CO)(CCO)O2", "note": "(stereo not given in full)", "values": [
      {"measurement": "red/green cell ratio (normalised)", "result": "0.93 (inactive)"},
      {"measurement": "normalised cell number", "setting": "[1]", "result": 1.01},
      {"measurement": "normalised cell number", "setting": "[2]", "result": 0.94}
    ]},
    {"smiles": "O=C1C=CC2(Oc3cccc4cccc(c34)O2)[C@H]2[C@H]1[C@@H](O)CC[C@H]2O", "values": [
      {"measurement": "red/green cell ratio (normalised)", "result": "1.07 (inactive)"},
      {"measurement": "normalised cell number", "setting": "[1]", "result": 0.95},
      {"measurement": "normalised cell number", "setting": "[2]", "result": 1.01}
    ]},
    {"smiles": "C=C1OC(=O)[C@]2([C@H](C)C=CC(=O)[C@H]2O)[C@H]1O", "values": [
      {"measurement": "red/green cell ratio (normalised)", "result": "1.05 (inactive)"},
      {"measurement": "normalised cell number", "setting": "[1]", "result": 1.08},
      {"measurement": "normalised cell number", "setting": "[2]", "result": 1.14}
    ]},
    {"smiles": "C[C@H](O)CCc1ccc(C(=O)O)nc1", "values": [
      {"measurement": "red/green cell ratio (normalised)", "result": "0.97 (inactive)"},
      {"measurement": "normalised cell number", "setting": "[1]", "result": 1.16},
      {"measurement": "normalised cell number", "setting": "[2]", "result": 1.13}
    ]},
    {"smiles": "CO[C@H]1C[C@H](O[C@H]2[C@H](C)[C@@H](O[C@@H]3O[C@H](C)C[C@H](N(C)C)[C@H]3O)[C@@H](C)C[C@]3(CO3)C(=O)[C@H](C)[C@@H](O)[C@@H](C)[C@@H](C)OC(=O)[C@@H]2C)O[C@@H](C)[C@@H]1O", "values": [
      {"measurement": "red/green cell ratio (normalised)", "result": "0.92 (inactive)"},
      {"measurement": "normalised cell number", "setting": "[1]", "result": 1.06},
      {"measurement": "normalised cell number", "setting": "[2]", "result": 0.97}
    ]},
    {"smiles": "CO[C@H]1OC(COCc2ccccc2)C(O)[C@@H]2OC(=O)N[C@H]12", "note": "(stereo not given in full)", "values": [
      {"measurement": "red/green cell ratio (normalised)", "result": "1.08 (inactive)"},
      {"measurement": "normalised cell number", "setting": "[1]", "result": 0.88},
      {"measurement": "normalised cell number", "setting": "[2]", "result": 0.95}
    ]}
  ]
}
